Tests used:
Experiment in all cases: DAPPL (digital affinity profiling via proximity ligation, sequencing); 10 mM Tris-HCl pH 7.5, 50 mM NaCl, 1 mM DTT, 4% glycerol, room temperature, 30 min; GST-TFs on glutathione beads, 16-mer random dsDNA library, 0.1% formaldehyde crosslink after washing; high values mean tight binding
[1] = biological target: T1, FLI1 (Homo sapiens, UniProt Q01543 1-452); settings: protein: recombinant; tags: N-terminal GST; dsDNA, one strand shown
T1 sequence: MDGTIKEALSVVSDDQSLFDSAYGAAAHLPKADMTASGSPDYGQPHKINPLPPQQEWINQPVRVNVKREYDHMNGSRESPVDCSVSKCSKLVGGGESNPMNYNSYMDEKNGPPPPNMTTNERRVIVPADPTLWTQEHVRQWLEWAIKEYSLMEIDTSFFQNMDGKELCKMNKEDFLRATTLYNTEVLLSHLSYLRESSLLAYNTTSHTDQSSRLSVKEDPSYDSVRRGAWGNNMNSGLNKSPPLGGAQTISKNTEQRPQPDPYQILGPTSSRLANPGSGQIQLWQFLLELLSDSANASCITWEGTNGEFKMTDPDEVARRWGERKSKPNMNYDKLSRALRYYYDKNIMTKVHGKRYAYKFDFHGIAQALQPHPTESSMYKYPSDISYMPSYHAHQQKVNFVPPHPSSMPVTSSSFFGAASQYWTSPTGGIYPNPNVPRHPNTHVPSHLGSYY
Summary of the method: (§1)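 The binding signal reported is, for every hexamer, its read frequency for a factor over its read frequency for the tag-only sample. Reads came from pools of yeast-expressed, GST-fused human transcription factors on glutathione beads, barcoded with DNA and mixed with that sample, which were incubated with 200 nmole of a random double-stranded 16-mer DNA library in Tris/NaCl/DTT/glycerol buffer at room temperature for 30 min. After washing, the pools were crosslinked with 0.1% formaldehyde, proximity-ligated with BsaI/T4 ligase for 1 h at 37 °C, PCR-amplified and sequenced on an Illumina NextSeq500.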

[2] = biological target: T2, ELK1 (Homo sapiens, UniProt P19419 1-428); settings: protein: recombinant; tags: N-terminal GST; dsDNA, one strand shown
T2 sequence: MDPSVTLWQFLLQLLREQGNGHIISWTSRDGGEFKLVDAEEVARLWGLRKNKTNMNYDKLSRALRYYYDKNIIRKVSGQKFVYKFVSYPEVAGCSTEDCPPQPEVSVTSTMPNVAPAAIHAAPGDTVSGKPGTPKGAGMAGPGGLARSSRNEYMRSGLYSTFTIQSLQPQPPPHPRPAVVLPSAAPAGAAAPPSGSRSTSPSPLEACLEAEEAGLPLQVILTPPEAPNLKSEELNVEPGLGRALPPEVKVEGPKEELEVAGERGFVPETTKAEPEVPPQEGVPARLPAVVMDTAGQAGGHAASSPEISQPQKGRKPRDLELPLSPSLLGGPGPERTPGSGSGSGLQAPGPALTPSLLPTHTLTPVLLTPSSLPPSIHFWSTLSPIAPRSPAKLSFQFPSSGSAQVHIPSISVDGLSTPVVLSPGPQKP
Summary of the method: as §1

[3] = biological target: T3, GABPA (Homo sapiens, UniProt Q06546 1-454); settings: protein: recombinant; tags: N-terminal GST; dsDNA, one strand shown
T3 sequence: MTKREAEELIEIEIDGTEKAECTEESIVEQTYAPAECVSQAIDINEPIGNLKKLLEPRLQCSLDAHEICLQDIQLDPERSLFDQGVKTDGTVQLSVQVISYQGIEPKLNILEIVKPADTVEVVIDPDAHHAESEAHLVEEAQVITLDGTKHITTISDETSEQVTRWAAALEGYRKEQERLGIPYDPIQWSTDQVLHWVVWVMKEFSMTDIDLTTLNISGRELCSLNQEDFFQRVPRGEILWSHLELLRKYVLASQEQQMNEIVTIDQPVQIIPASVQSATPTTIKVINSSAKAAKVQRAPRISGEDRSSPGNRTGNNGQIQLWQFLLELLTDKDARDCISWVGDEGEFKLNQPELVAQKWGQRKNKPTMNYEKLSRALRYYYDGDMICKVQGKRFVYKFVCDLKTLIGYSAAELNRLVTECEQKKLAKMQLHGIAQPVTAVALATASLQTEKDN
Summary of the method: as §1

[4] = biological target: T4, ERG (Homo sapiens, UniProt P11308 1-479); settings: protein: recombinant; tags: N-terminal GST; dsDNA, one strand shown
T4 sequence: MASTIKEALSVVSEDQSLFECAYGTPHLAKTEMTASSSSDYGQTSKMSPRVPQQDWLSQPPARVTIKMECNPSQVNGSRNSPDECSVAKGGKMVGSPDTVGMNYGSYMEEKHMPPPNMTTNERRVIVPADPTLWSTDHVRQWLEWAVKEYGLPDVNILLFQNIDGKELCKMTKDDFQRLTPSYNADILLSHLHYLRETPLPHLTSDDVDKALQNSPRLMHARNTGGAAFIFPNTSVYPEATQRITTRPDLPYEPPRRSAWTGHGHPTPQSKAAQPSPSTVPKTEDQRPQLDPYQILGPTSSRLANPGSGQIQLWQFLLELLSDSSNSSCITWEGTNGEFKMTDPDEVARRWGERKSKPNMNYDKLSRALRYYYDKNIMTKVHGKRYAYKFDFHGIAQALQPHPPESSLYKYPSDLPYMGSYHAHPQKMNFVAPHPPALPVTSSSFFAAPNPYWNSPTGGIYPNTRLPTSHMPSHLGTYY
Summary of the method: as §1

[5] = biological target: ELF1 (Homo sapiens, UniProt P32519 1-619); settings: protein: recombinant; tags: N-terminal GST; dsDNA, one strand shown
Summary of the method: as §1

[6] = biological target: T5, EHF (Homo sapiens, UniProt Q9NZC4 1-300); settings: protein: recombinant; tags: N-terminal GST; dsDNA, one strand shown
T5 sequence: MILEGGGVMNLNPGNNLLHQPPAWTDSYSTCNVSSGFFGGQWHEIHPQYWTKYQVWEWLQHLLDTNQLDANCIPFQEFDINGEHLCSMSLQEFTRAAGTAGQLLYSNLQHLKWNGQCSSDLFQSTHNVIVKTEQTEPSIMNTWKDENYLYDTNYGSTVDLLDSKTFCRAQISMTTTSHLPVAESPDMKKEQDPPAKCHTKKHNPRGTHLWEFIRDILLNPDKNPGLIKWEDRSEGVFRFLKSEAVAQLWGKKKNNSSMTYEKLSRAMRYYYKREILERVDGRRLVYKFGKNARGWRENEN
Summary of the method: as §1

[7] = biological target: SPI1 (Homo sapiens, UniProt P17947 1-270); settings: protein: recombinant; tags: N-terminal GST; dsDNA, one strand shown
Summary of the method: as §1

[8] = biological target: SPIB (Homo sapiens, UniProt Q01892 1-262); settings: protein: recombinant; tags: N-terminal GST; dsDNA, one strand shown
Summary of the method: as §1

[9] = biological target: T6, ELK3 (Homo sapiens, UniProt P41970 1-407); settings: protein: recombinant; tags: N-terminal GST; dsDNA, one strand shown
T6 sequence: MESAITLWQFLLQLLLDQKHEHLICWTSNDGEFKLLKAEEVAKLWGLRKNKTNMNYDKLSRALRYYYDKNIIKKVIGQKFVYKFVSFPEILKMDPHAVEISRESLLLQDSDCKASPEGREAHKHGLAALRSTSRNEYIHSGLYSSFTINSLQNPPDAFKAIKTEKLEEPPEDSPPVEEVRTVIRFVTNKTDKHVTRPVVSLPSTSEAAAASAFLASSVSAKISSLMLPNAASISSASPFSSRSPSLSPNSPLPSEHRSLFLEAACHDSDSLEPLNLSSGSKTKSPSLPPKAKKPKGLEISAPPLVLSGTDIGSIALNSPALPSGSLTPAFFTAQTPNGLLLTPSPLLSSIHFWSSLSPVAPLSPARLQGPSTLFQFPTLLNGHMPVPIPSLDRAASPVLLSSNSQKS
Summary of the method: as §1

[10] = biological target: T7, FEV (Homo sapiens, UniProt Q99581 1-238); settings: protein: recombinant; tags: N-terminal GST; dsDNA, one strand shown
T7 sequence: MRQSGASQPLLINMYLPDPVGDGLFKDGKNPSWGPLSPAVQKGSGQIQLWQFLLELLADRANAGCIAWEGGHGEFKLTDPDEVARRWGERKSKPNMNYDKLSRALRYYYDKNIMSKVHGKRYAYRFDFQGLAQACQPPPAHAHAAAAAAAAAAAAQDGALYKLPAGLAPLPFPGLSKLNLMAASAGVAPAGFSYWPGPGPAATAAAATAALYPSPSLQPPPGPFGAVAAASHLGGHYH
Summary of the method: as §1

[11] = biological target: ETV5 (Homo sapiens, UniProt P41161 1-510); settings: protein: recombinant; tags: N-terminal GST; dsDNA, one strand shown
Summary of the method: as §1

[12] = biological target: HSF1 (Homo sapiens, UniProt Q00613 1-529); settings: protein: recombinant; tags: N-terminal GST; chain copies: 3; dsDNA, one strand shown
Summary of the method: as §1

[13] = biological target: T8, SPIC (Homo sapiens, UniProt Q8N5J4 1-248); settings: protein: recombinant; tags: N-terminal GST; dsDNA, one strand shown
T8 sequence: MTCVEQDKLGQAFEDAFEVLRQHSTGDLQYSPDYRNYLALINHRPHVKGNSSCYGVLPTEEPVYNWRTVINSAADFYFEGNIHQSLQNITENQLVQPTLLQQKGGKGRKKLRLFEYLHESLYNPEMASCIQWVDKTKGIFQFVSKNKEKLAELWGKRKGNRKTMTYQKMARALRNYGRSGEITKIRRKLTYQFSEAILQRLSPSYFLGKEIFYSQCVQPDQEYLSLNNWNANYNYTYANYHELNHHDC
Summary of the method: as §1

[14] = biological target: ELF4 (Homo sapiens, UniProt Q99607 1-663); settings: protein: recombinant; tags: N-terminal GST; dsDNA, one strand shown
Summary of the method: as §1

[15] = biological target: T9, ELK4 (Homo sapiens, UniProt P28324-2 1-405); settings: protein: recombinant; tags: N-terminal GST; dsDNA, one strand shown
T9 sequence: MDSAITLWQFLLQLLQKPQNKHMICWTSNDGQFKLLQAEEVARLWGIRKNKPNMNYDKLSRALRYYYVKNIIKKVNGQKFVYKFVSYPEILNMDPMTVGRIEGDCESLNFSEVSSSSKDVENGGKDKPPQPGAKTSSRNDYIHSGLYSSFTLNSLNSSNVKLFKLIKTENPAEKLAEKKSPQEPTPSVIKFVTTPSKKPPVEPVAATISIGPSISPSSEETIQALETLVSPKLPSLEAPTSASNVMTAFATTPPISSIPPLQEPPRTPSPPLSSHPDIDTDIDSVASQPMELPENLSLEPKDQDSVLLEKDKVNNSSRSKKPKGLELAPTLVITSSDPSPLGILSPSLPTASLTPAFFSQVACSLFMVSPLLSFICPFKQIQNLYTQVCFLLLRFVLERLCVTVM
Summary of the method: as §1

[16] = biological target: T10, ELF3 (Homo sapiens, UniProt P78545 1-371); settings: protein: recombinant; tags: N-terminal GST; dsDNA, one strand shown
T10 sequence: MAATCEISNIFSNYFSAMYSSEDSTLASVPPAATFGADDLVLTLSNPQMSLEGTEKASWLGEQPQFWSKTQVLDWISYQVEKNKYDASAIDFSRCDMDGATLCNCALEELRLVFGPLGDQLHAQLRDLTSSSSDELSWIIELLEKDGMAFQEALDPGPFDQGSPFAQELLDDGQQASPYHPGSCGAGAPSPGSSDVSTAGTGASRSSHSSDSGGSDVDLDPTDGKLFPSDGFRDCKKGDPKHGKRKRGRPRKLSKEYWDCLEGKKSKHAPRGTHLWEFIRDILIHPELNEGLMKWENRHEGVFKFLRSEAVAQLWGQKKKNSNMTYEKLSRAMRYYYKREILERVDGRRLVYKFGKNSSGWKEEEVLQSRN
Summary of the method: as §1

[17] = biological target: CRX (Homo sapiens, UniProt O43186 1-299); settings: protein: recombinant; tags: N-terminal GST; dsDNA, one strand shown
Summary of the method: as §1

[18] = biological target: ETV1 (Homo sapiens, UniProt P50549 1-477); settings: protein: recombinant; tags: N-terminal GST; dsDNA, one strand shown
Summary of the method: as §1

Sequence of ETV5 (P41161 whole entry): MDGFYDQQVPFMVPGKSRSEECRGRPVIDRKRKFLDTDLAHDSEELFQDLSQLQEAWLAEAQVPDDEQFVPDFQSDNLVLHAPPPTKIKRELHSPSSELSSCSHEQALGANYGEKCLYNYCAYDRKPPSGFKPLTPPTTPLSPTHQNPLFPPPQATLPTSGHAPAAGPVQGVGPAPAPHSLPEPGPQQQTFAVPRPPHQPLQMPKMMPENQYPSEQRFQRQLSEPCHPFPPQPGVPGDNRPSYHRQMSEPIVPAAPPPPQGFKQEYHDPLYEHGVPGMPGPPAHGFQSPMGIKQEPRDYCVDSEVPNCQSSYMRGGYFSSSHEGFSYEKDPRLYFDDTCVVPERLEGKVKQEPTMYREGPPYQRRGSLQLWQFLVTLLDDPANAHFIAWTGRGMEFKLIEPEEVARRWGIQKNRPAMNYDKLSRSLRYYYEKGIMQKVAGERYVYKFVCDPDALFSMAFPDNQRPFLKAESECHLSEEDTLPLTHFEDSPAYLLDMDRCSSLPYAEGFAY
Sequence of CRX (O43186 whole entry): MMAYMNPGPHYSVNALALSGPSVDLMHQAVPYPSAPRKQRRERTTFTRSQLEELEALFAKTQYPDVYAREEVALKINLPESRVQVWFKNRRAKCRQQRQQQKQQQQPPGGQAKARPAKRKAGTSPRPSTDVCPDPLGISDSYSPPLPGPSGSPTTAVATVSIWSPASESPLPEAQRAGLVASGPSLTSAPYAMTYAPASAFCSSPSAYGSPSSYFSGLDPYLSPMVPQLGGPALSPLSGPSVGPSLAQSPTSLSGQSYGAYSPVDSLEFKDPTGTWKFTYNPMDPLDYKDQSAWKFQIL
Sequence of ELF4 (Q99607 whole entry): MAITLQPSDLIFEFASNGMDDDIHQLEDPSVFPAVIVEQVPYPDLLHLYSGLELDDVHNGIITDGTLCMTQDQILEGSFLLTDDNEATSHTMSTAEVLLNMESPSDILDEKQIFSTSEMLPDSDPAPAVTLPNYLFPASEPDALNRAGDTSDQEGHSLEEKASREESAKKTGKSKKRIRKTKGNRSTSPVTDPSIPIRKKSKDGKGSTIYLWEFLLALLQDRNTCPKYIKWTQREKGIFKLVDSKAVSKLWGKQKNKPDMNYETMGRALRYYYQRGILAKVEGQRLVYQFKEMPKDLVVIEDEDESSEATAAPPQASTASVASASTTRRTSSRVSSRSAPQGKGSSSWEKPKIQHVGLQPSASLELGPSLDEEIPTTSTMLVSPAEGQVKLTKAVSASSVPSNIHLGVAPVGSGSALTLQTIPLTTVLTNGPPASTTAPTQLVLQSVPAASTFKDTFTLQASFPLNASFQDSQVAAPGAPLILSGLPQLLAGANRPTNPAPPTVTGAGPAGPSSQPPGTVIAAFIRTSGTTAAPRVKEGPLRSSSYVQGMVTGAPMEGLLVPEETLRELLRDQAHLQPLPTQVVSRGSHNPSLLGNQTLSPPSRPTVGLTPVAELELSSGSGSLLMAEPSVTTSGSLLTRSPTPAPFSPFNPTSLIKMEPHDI
Sequence of ELF1 (P32519 whole entry): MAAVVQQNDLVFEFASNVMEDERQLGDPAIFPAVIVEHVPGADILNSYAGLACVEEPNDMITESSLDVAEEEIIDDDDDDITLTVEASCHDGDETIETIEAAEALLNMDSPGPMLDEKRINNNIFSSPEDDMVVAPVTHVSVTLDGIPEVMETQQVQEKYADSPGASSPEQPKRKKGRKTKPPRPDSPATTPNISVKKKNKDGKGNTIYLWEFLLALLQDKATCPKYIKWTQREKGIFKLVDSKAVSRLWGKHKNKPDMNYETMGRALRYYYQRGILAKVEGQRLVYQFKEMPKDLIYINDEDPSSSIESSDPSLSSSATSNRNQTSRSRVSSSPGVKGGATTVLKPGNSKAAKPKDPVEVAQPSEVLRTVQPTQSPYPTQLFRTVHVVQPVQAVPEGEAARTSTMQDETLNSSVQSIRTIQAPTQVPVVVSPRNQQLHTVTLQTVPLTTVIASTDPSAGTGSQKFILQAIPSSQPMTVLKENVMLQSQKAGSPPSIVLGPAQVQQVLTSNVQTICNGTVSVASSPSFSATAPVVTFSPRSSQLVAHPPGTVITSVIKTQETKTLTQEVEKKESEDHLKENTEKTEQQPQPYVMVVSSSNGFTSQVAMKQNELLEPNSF
Sequence of HSF1 (Q00613 whole entry): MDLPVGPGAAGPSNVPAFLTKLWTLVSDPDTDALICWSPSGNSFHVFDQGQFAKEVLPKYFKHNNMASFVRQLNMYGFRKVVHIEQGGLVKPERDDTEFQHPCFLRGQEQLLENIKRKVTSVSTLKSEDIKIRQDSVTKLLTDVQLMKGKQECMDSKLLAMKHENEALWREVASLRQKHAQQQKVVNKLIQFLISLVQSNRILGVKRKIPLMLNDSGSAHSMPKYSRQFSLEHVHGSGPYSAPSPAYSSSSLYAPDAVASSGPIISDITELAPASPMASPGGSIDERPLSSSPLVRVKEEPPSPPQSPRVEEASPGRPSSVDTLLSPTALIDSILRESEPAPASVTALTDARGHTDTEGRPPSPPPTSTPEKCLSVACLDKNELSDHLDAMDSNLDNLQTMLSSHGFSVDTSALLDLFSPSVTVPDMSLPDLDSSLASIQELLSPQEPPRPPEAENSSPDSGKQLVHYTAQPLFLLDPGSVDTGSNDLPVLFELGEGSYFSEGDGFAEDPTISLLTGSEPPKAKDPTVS
Sequence of ETV1 (P50549 whole entry): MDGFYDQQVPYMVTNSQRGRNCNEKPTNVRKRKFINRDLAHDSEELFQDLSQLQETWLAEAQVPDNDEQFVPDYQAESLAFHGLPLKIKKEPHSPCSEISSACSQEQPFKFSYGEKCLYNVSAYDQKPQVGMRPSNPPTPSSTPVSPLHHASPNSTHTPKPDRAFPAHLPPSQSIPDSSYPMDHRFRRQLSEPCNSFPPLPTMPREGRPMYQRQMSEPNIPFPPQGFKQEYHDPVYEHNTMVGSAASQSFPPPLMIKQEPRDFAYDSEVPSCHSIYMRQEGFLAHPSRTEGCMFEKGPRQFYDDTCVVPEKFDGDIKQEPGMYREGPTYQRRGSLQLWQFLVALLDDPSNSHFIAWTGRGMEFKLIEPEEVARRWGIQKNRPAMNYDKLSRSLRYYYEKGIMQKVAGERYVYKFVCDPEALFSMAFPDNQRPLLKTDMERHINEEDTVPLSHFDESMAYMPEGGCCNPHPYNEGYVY
Sequence of SPIB (Q01892 whole entry): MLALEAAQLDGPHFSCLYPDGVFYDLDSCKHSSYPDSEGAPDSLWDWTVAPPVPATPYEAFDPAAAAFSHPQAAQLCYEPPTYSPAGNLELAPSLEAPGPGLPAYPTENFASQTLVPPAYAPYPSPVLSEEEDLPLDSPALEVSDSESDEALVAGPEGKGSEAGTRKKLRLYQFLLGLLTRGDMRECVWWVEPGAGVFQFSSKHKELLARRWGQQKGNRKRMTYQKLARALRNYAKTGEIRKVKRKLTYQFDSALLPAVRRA

Sequence: CATGAT
- binding signal [1]: 1.15 fold enrichment (6-mer frequency, TF over GST control)
- binding signal [2]: 1.06 fold enrichment (6-mer frequency, TF over GST control)
- binding signal [3]: 1.19 fold enrichment (6-mer frequency, TF over GST control)
- binding signal [4]: 1.03 fold enrichment (6-mer frequency, TF over GST control)
- binding signal [5]: 1.09 fold enrichment (6-mer frequency, TF over GST control)
- binding signal [6]: 1.09 fold enrichment (6-mer frequency, TF over GST control)
- binding signal [7]: 1.03 fold enrichment (6-mer frequency, TF over GST control)
- binding signal [8]: 1.04 fold enrichment (6-mer frequency, TF over GST control)
- binding signal [9]: 1.19 fold enrichment (6-mer frequency, TF over GST control)
- binding signal [10]: 1.06 fold enrichment (6-mer frequency, TF over GST control)
- binding signal [11]: 1.08 fold enrichment (6-mer frequency, TF over GST control)
- binding signal [12]: 1.1 fold enrichment (6-mer frequency, TF over GST control)
- binding signal [13]: 1.14 fold enrichment (6-mer frequency, TF over GST control)
- binding signal [14]: 1.17 fold enrichment (6-mer frequency, TF over GST control)
- binding signal [15]: 1.13 fold enrichment (6-mer frequency, TF over GST control)
- binding signal [16]: 1.08 fold enrichment (6-mer frequency, TF over GST control)
- binding signal [17]: 1.17 fold enrichment (6-mer frequency, TF over GST control)
- binding signal [18]: 1.07 fold enrichment (6-mer frequency, TF over GST control)
